Consider 29 compounds from PubChem BioAssay AID1851 (National Center for Advancing Translational Sciences (NCATS), 2009).

Among all 16,000 compounds or so, about 5,800 (36%) were called active. Inconclusive results (about 23%) are left out. Calls follow the shape of the dose curve; as a rule, active = well fitted curve in the direction sought with a large enough effect; inconclusive = small, poorly fitted or top-dose-only effect, or effect the other way; inactive = no such curve, though single readings can be large or run the other way. The list shows a part of the results.
% is scaled to controls: 0 for no effect and ±100 for the full control effect.

In this assay the target is Cytochrome P450 2C19 (Homo sapiens) (UniProt P33261). Kind of assay: Cytochrome panel assay with activity outcomes. The note with it: recombinant CYP, pro-luciferin dealkylation, luminescence, p450-cyp2c19; series mostly up to 57.1 µM; activity, negative = inhibition: at the top concentration.
Sequence of Cytochrome P450 2C19 (Homo sapiens) (P33261 whole entry, looked up): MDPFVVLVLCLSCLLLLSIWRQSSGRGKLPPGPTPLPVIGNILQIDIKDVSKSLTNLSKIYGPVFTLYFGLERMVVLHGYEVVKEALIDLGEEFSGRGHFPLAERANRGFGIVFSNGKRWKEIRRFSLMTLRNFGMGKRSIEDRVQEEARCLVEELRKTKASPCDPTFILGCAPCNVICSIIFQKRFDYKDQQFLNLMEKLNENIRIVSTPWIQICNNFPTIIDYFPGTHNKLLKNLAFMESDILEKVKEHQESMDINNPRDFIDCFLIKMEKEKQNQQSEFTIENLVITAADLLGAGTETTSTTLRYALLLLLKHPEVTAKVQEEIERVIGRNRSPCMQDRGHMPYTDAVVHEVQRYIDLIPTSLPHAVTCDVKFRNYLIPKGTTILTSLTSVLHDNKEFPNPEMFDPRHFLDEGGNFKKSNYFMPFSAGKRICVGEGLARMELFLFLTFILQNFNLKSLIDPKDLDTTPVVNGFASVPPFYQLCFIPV
By AC50 is commonly meant the concentration giving half of the maximal activity seen. Take `BrC(c1cccc2ccccc12)c1cccc2ccccc12`: the AC50 is 1.26 µM (active).

As to `Cc1ccc(C2/C(=C(/O)c3ccc(Cl)cc3)C(=O)C(=O)N2CC2CCCO2)o1` (centres undefined), the “activity, negative = inhibition” value is -16.5% (inactive).

Take `CC(=O)Nc1ccc(S(=O)(=O)NC(CC(=O)NCCC2=CCCCC2)C(C)C)cc1` (centres undefined): the AC50 is 10 µM (active).

Turning to `O=C(NNS(=O)(=O)c1ccc(Cl)cc1)C1CCN(Cc2ccccc2)CC1`, the “activity, negative = inhibition” value is -6.45% (inactive).

Take `CCNc1ncc2ncc(=O)n(CCc3ccccc3)c2n1`: the AC50 was 0.631 µM (active).

In the case of `Cc1cccc(CNc2nc(-c3cccnc3)nc3ccccc23)c1`, the AC50 is 10 µM (active).

With `CCOC(=O)C1=C2SCC(=O)N2C(N)=C(C#N)C1`, the AC50 is 14.1 µM (active).

Consider `C=CC(=O)NC(C)(C)Cc1ccccc1`, for which the AC50 was 14.1 µM (active).

As to `NC1(C(=O)O)C[C@H](C(=O)O)[C@H](C(=O)O)C1` (some centres undefined), the AC50 was 0.398 µM (active).

For `CC(=O)NCCNc1ncnc2ccc(-c3c(C)noc3C)cc12`, the “activity, negative = inhibition” value was -43.7% (inactive).

Turning to `Cc1nc(Sc2ccccc2)c(C#N)cc1-c1ccccc1`, the concentration at half-maximal activity (AC50) is 0.631 µM (active).

`O=C(Nc1ccc(-c2cn3ccccc3n2)cc1)c1cc(Br)ccc1O`: the “activity, negative = inhibition” value was -1.2% [at 11.4 µM] (inactive).

Take `Cc1cc(C)n(-c2cc(N3CCN(C(=O)c4ccc(C(C)(C)C)cc4)CC3)ccc2[N+](=O)[O-])n1`: the AC50 is 2.82 µM (active).

As to `O=C(O)[C@@H](O)Cc1ccccn1`, the activity, negative = inhibition was 14.4% [at 11.4 µM] (inactive).

As to `Cc1ccccc1-c1cncnc1N(C)Cc1ccco1`, the AC50 was 5.01 µM (active).

Take `CC(=O)[C@H]1CC[C@H]2[C@@H]3C=CC4=CC(=O)CC[C@@]4(C)[C@H]3CC[C@]12C`: the AC50 was 1 µM (active).

Consider `CN(C)S(=O)(=O)Oc1ccsc1C(=O)Nc1ccc(Cl)cc1`, for which the AC50 is 0.891 µM (active).

In the case of `O=C(c1ccco1)N1CCC2(CC1)CN(c1ccccn1)C2`, the “activity, negative = inhibition” value is -14.5% (inactive).

For `FC(F)(F)c1ccccc1-c1nc(Nc2ccncc2)c2ccccc2n1`, the AC50 is 2 µM (active).

For `CCCn1c(N)[n+](CC(=O)c2ccco2)c2ccccc21`, the “activity, negative = inhibition” value was -19% (inactive).

Turning to `COc1ccc(S(=O)(=O)Nc2ccc(S(=O)(=O)N3CCCCC3)cc2)cc1C`, the AC50 was 2.82 µM (active).

With `O=C(N/N=C/c1cccc(Oc2ccccc2)c1)c1cccc(Br)c1`, the half-maximal activity concentration (AC50) was 2.24 µM (active).

As for `CC1=C/C(=N/O)C([C@H]2C=C(C)CC(C)(C)[C@@H]2O)C(C)(C)C1` (some centres undefined), the AC50 is 1.58 µM (active).

Turning to `O=C(O)c1cc(N=Cc2ccccc2O)cc(C(=O)O)c1`, the activity, negative = inhibition was 8.41% [at 11.4 µM] (inactive).

For `Nc1ccc(O)c(C(=O)O)c1`, the AC50 was 5.01 µM (active).

On to `CC1(C)O[C@H]2[C@@H](O1)[C@@H](On1nnc3ccc(Cl)cc31)O[C@@H]2[C@@H]1COC(C)(C)O1`, for which the activity, negative = inhibition was 17% [at 11.4 µM] (inactive).

On to `O=C(CCN1C(=O)c2ccccc2C1=O)Oc1ccc2ccccc2c1`, for which the “activity, negative = inhibition” value was -7.77% (inactive).

Consider `CN1CCc2c(cc(O)c(O)c2Cl)[C@H](c2cccc(Cl)c2)C1`, for which the “activity, negative = inhibition” value was -27.1% (inactive).

As for `CC(C)OC(=O)CC12CN(C)CC(CC(=O)OC(C)C)(CN(C)C1)C2=O`, the “activity, negative = inhibition” value was -21.7% (inactive).
